# From PubChem BioAssay (EPA / NIEHS)
# Calls of active or inactive are those of the source. How the source made its calls: active means hit-call score of the fitted dose curve at least 0.9, where 1 is the maximum; inactive means score below 0.9.
# Assays:
# [1] = read-out: Tumor necrosis factor receptor superfamily member 6 (Homo sapiens) (UniProt P25445); experiment: LTEA_HepaRG_FAS: Life Technologies and Expression Analysis (LTEA) Assay for Fas cell surface death receptor (FAS) using HepaRG (AID 2283447); conditions: mRNA level, 48 h; actives raise or lower the signal
# How it was run: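 Differentiated HepaRG cells in serum-free induction medium were exposed 48 h to 8 half-log concentrations up to 100 uM in 0.5% DMSO, in duplicate. FAS mRNA was measured by qRT-PCR normalised to ACTB, GAPDH and POLR2A; bidirectional fit versus DMSO.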
# [2] = read-out: Fatty acid synthase (Homo sapiens) (UniProt P49327); experiment: LTEA_HepaRG_FASN: Life Technologies and Expression Analysis (LTEA) Assay for Fatty Acid Synthase (FASN) using HepaRG (AID 2283448); conditions: mRNA level, 48 h; actives raise or lower the signal
# How it was run: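 Differentiated human HepaRG cells were exposed for 48 h in serum-free induction medium to eight half-log concentrations up to 100 uM in 0.5% DMSO, in duplicate. FASN mRNA was quantified by TaqMan qRT-PCR, normalized to ACTB/GAPDH/POLR2A, and fitted bidirectionally against DMSO.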
# [3] = read-out: Cyclin D2 (CCND2), CCND2 (gene 894); experiment: LTEA_HepaRG_CCND2: Life Technologies and Expression Analysis (LTEA) Assay for Cyclin D2 (CCND2) using HepaRG (AID 2283449); conditions: mRNA level, 48 h; actives raise or lower the signal;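 further: CCND2 transcript measured by TaqMan qRT-PCR and normalised to three housekeeping genes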
# How it was run: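 Chemicals in 0.5% DMSO, eight half-log concentrations from 100 uM top, were applied in duplicate for 48 h to human HepaRG cells in serum-free induction medium. CCND2 mRNA by TaqMan qRT-PCR, normalised to ACTB/GAPDH/POLR2A; bidirectional fit versus DMSO.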
# [4] = read-out: Cyclin Dependent Kinase Inhibitor 1A (CDKN1A), CDKN1A (gene 1026); experiment: LTEA_HepaRG_CDKN1A: Life Technologies and Expression Analysis (LTEA) Assay for Cyclin Dependent Kinase Inhibitor 1A (CDKN1A) using HepaRG (AID 2283450); conditions: mRNA level, 48 h; actives raise or lower the signal
# How it was run: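 Gain or loss of CDKN1A transcript is scored by bidirectional fitting against 0.5% DMSO vehicle. Human HepaRG cultures receive chemicals for 48 h across an 8-point series peaking at 100 uM; expression comes from qRT-PCR.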
# [5] = read-out: flavin-containing dimethylaniline monooxygenases 3 (FMO3), FMO3 (gene 2328); experiment: LTEA_HepaRG_FMO3: Life Technologies and Expression Analysis (LTEA) Assay for flavin-containing dimethylaniline monooxygenases 3 (FMO3) using HepaRG (AID 2283453); conditions: mRNA level, 48 h; actives raise or lower the signal
# How it was run: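 HepaRG, 48 h exposure, 8-pt half-log series from 100 uM, 0.5% DMSO vehicle, duplicates; FMO3 transcript by Fluidigm TaqMan qRT-PCR, housekeeping-normalized; gain/loss fit vs DMSO.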
# [6] = read-out: Cytochrome P450 (CYP1A1), CYP1A1 (gene 1543); experiment: LTEA_HepaRG_CYP1A1: Life Technologies and Expression Analysis (LTEA) Assay for Cytochrome P450 (CYP1A1) using HepaRG (AID 2283454); conditions: mRNA level, 48 h; actives raise or lower the signal
# How it was run: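 Using HepaRG cultures with 0.5% DMSO as vehicle, eight-concentration exposures (max 100 uM) lasted 48 h. Transcript levels were measured by TaqMan qRT-PCR and normalized to ACTB, GAPDH and POLR2A.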
# [7] = read-out: CFLAR gene, CFLAR (gene 8837); experiment: LTEA_HepaRG_CFLAR: Life Technologies and Expression Analysis (LTEA) Assay for CFLAR gene using HepaRG (AID 2283455); conditions: mRNA level, 48 h; actives raise or lower the signal
# How it was run: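 Differentiated HepaRG cells in serum-free induction medium were exposed 48 h in duplicate to eight half-log concentrations up to 100 uM in 0.5% DMSO; mRNA measured by TaqMan qRT-PCR, normalized to ACTB, GAPDH, POLR2A; bidirectional fitting versus DMSO.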
# [8] = read-out: Forkhead box O1 (FOXO1), FOXO1 (gene 2308); experiment: LTEA_HepaRG_FOXO1: Life Technologies and Expression Analysis (LTEA) Assay for Forkhead box O1 (FOXO1) using HepaRG (AID 2283456); conditions: mRNA level, 48 h; actives raise or lower the signal
# How it was run: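 Differentiated HepaRG cells, in serum-free induction medium with 0.5% DMSO, exposed 48 h in duplicate to 8-point half-log series from 100 uM. FOXO1 mRNA measured by TaqMan qRT-PCR, normalized to ACTB, GAPDH, POLR2A; bidirectional fit versus DMSO.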
# [9] = read-out: growth arrest and DNA damage 45 (GADD45A), GADD45A (gene 1647); experiment: LTEA_HepaRG_GADD45A: Life Technologies and Expression Analysis (LTEA) Assay for growth arrest and DNA damage 45 (GADD45A) using HepaRG (AID 2283458); conditions: mRNA level, 48 h; actives raise or lower the signal
# How it was run: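 Differentiated HepaRG cells were exposed in duplicate for 48 h in serum-free induction medium to 8-point half-log concentrations up to 100 uM in 0.5% DMSO. GADD45A mRNA was measured by TaqMan qRT-PCR, normalized to ACTB, GAPDH and POLR2A, with bidirectional fitting versus DMSO.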
# [10] = read-out: Forkhead box O3 (FOXO3), FOXO3 (gene 2309); experiment: LTEA_HepaRG_FOXO3: Life Technologies and Expression Analysis (LTEA) Assay for Forkhead box O3 (FOXO3) using HepaRG (AID 2283459); conditions: mRNA level, 48 h; actives raise or lower the signal
# How it was run: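 Differentiated human HepaRG cells, 48 h post-plating, exposed in duplicate for 48 h in serum-free induction medium; 8-point half-log series from 100 uM in 0.5% DMSO. FOXO3 mRNA by TaqMan qRT-PCR, normalized to ACTB/GAPDH/POLR2A; bidirectional fit versus DMSO.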
# [11] = read-out: ABC Transporter (ABCB1), ABCB1 (gene 5243); experiment: LTEA_HepaRG_ABCB1: Life Technologies and Expression Analysis (LTEA) Assay for ABC Transporter (ABCB1) using HepaRG (AID 2283460); conditions: mRNA level, 48 h; actives raise or lower the signal
# How it was run: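 HepaRG cells exposed in duplicate for 48 h in serum-free induction medium to eight half-log concentrations up to 100 uM in 0.5% DMSO. ABCB1 mRNA quantified by qRT-PCR, normalised to ACTB, GAPDH and POLR2A; fitted bidirectionally versus DMSO.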
# [12] = read-out: growth arrest and DNA damage 45 (GADD45B), GADD45B (gene 4616); experiment: LTEA_HepaRG_GADD45B: Life Technologies and Expression Analysis (LTEA) Assay for growth arrest and DNA damage 45 (GADD45B) using HepaRG (AID 2283461); conditions: mRNA level, 48 h; actives raise or lower the signal
# How it was run: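 Human HepaRG monolayers receive chemicals for 48 h at eight half-log concentrations, highest 100 uM, in 0.5% DMSO. Expression is measured by TaqMan qRT-PCR and normalized to ACTB, GAPDH and POLR2A.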
# [13] = read-out: ABC Transporter (ABCC3), ABCC3 (gene 8714); experiment: LTEA_HepaRG_ABCC3: Life Technologies and Expression Analysis (LTEA) Assay for ABC Transporter (ABCC3) using HepaRG (AID 2283462); conditions: mRNA level, 48 h; actives raise or lower the signal
# How it was run: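 Transcriptional change of ABCC3 in HepaRG after 48 h treatment, determined by qRT-PCR normalized to endogenous controls. Concentrations spanned eight half-log steps to 100 uM in 0.5% DMSO.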
# [14] = read-out: ABC Transporter (ABCB11), ABCB11 (gene 8647); experiment: LTEA_HepaRG_ABCB11: Life Technologies and Expression Analysis (LTEA) Assay for ABC Transporter (ABCB11) using HepaRG (AID 2283463); conditions: mRNA level, 48 h; actives raise or lower the signal
# How it was run: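 Differentiated human HepaRG cells in serum-free induction medium, dosed in duplicate for 48 h. Eight-point half-log series from 100 uM in 0.5% DMSO; ABCB11 mRNA by qRT-PCR, normalized to ACTB, GAPDH, POLR2A, fitted bidirectionally versus DMSO.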
# [15] = read-out: ABC Transporter (ABCC2), ABCC2 (gene 1244); experiment: LTEA_HepaRG_ABCC2: Life Technologies and Expression Analysis (LTEA) Assay for ABC Transporter (ABCC2) using HepaRG (AID 2283464); conditions: mRNA level, 48 h; actives raise or lower the signal
# How it was run: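 After plating and 48 h culture, HepaRG medium is replaced with serum-free induction medium and chemicals are added (8 concentrations, max 100 uM, 0.5% DMSO) for 48 h. Total RNA then undergoes qRT-PCR for ABCC2 with housekeeping normalization.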
# [16] = read-out: Broad substrate specificity ATP-binding cassette transporter ABCG2 (Homo sapiens) (UniProt Q9UNQ0); experiment: LTEA_HepaRG_ABCG2: Life Technologies and Expression Analysis (LTEA) Assay for ABC Transporter (ABCG2) using HepaRG (AID 2283465); conditions: mRNA level, 48 h; actives raise or lower the signal
# How it was run: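 Differentiated HepaRG cells were exposed for 48 h in serum-free induction medium to 8 half-log concentrations, top 100 uM, in 0.5% DMSO. ABCG2 mRNA was measured by qRT-PCR, normalized to ACTB, GAPDH and POLR2A, with bidirectional fitting versus DMSO.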
# [17] = read-out: ATP-citrate lyase (ACLY), ACLY (gene 47); experiment: LTEA_HepaRG_ACLY: Life Technologies and Expression Analysis (LTEA) Assay for ATP-citrate lyase (ACLY) using HepaRG (AID 2283466); conditions: mRNA level, 48 h; actives raise or lower the signal
# How it was run: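 Differentiated HepaRG cells exposed 48 h in serum-free induction medium to eight half-log concentrations up to 100 uM in 0.5% DMSO, duplicates. Transcript measured by Fluidigm TaqMan qRT-PCR, normalized to ACTB, GAPDH, POLR2A; bidirectional fit versus DMSO.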
# [18] = CEETOX_H295R_PROG: CeeTox H295R High-throughput Steroidogenesis Assay for Progesterone (PROG) (AID 2283442); conditions: actives raise or lower the signal
# How it was run: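 Measured analyte is progesterone secreted by H295R cells at 48 h of chemical treatment, following 10 uM forskolin priming. Quantitation used HPLC-MS/MS against a 7-point standard curve; cytotoxicity was checked by MTT absorbance.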
# [19] = CEETOX_H295R_ESTRONE: CeeTox H295R High-throughput Steroidogenesis Assay for Estrone (AID 2283441); conditions: actives raise or lower the signal;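 further: estrone secreted into medium measured by LC-MS/MS after dansyl derivatization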
# How it was run: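 H295R cells; 48 h forskolin (10 uM) prestimulation; 48 h compound exposure, 0.1% DMSO final. Medium estrone: MTBE extraction, dansyl derivatization, HPLC-MS/MS. Bidirectional fit vs DMSO.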
# [20] = CEETOX_H295R_TESTO: CeeTox H295R High-throughput Steroidogenesis Assay for Testosterone (TESTO) (AID 2283457); conditions: actives raise or lower the signal
# How it was run: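 Steroidogenesis in H295R cells following OECD 456 with minor changes; 48 h exposure. Medium testosterone by HPLC-MS/MS, DMSO as baseline, with MTT viability run in parallel.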
# Fatty acid synthase (Homo sapiens), sequence (P49327 whole entry, looked up): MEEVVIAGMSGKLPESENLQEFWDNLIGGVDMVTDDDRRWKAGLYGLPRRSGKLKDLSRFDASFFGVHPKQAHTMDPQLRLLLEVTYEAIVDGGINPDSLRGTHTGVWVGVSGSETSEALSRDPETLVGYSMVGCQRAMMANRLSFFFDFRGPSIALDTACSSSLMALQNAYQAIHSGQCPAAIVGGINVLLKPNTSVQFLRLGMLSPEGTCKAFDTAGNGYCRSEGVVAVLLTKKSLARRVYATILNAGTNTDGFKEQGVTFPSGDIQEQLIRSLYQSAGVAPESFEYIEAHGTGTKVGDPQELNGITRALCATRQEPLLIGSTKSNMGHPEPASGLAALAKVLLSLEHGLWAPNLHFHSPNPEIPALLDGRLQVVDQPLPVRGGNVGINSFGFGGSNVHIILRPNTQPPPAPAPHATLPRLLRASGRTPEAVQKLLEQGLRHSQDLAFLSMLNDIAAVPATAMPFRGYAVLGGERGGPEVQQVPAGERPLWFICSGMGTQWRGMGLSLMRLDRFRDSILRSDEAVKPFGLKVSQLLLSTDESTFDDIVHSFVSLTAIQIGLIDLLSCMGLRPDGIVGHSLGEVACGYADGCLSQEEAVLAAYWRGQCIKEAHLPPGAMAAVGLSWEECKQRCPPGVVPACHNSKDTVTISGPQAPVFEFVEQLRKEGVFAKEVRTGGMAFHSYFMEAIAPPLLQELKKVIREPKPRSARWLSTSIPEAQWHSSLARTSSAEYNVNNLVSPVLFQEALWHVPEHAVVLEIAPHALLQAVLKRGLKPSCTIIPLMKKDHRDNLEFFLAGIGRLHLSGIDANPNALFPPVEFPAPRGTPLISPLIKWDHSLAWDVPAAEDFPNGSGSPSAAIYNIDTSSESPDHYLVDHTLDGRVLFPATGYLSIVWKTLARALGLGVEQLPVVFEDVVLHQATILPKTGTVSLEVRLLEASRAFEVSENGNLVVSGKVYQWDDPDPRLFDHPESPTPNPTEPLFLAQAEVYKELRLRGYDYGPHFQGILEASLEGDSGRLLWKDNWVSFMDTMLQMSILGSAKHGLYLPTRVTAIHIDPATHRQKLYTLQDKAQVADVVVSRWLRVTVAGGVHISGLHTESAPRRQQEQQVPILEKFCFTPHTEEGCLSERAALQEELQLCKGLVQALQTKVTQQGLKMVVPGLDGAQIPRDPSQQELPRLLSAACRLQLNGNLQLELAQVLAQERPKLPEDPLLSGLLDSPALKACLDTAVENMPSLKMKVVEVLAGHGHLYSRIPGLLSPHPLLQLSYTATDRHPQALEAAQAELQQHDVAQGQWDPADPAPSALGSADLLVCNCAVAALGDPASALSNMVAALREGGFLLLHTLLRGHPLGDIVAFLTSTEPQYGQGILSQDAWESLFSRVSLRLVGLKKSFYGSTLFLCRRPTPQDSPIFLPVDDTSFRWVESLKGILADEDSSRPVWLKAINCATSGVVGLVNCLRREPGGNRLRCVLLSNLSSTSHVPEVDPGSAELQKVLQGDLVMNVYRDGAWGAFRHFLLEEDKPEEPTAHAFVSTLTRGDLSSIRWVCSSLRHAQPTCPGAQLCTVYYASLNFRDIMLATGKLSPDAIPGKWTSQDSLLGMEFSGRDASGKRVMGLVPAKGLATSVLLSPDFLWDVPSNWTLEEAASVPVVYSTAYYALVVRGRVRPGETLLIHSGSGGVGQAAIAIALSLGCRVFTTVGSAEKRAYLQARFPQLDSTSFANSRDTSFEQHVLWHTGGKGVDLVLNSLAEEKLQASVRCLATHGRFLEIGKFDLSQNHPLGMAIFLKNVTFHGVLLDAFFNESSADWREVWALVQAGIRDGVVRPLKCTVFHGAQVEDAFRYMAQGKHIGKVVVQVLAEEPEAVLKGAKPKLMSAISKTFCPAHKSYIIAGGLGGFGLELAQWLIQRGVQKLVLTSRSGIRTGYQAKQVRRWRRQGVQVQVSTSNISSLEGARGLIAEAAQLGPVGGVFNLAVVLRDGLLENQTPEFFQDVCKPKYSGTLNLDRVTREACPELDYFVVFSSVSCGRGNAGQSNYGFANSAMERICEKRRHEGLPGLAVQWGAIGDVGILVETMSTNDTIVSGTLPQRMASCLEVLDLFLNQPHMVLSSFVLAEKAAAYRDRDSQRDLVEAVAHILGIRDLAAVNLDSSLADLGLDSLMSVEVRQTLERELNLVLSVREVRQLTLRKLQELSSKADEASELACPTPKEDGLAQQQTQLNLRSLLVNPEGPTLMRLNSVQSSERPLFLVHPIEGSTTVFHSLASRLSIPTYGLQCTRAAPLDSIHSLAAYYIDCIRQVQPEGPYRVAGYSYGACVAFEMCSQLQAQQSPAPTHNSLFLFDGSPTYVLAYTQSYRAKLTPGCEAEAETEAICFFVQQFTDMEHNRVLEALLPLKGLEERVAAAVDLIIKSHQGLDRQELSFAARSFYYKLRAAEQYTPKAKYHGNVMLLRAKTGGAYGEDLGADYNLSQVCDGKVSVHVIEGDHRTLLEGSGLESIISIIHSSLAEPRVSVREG
# Broad substrate specificity ATP-binding cassette transporter ABCG2 (Homo sapiens), sequence (Q9UNQ0 whole entry, looked up): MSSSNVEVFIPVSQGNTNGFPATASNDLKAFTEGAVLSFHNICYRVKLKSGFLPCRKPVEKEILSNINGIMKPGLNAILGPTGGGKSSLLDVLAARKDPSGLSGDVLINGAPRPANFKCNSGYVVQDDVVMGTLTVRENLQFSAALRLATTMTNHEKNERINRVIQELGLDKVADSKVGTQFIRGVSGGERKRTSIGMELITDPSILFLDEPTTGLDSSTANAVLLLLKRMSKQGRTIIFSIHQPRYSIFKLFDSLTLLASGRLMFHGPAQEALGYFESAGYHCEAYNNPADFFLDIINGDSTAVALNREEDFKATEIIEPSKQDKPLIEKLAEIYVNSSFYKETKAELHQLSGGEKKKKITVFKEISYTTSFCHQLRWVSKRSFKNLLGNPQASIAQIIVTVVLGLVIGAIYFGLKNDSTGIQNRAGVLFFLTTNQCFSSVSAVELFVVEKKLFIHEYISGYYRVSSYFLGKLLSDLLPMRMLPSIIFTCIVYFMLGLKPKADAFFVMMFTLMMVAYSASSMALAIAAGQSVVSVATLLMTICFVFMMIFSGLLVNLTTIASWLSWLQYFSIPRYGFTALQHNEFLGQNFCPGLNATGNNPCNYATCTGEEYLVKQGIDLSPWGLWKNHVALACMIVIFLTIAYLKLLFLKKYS
structure (smiles),measurement,setting,value
N#Cc1cccnc1,outcome,[1],inactive
same,outcome,[2],inactive
same,outcome,[3],inactive
same,outcome,[4],inactive
same,outcome,[5],inactive
same,outcome,[6],inactive
same,outcome,[7],inactive
same,outcome,[8],inactive
same,outcome,[9],inactive
same,outcome,[10],inactive
same,outcome,[11],inactive
same,outcome,[12],inactive
same,outcome,[13],inactive
same,outcome,[14],inactive
same,outcome,[15],inactive
same,outcome,[16],inactive
same,outcome,[17],inactive
Cc1cc(C)cc(C)c1,outcome,[18],inactive
same,outcome,[2],inactive
same,outcome,[3],inactive
same,outcome,[4],inactive
same,outcome,[5],inactive
same,outcome,[6],inactive
same,outcome,[7],inactive
same,outcome,[8],inactive
same,outcome,[9],inactive
same,outcome,[10],inactive
same,outcome,[11],inactive
same,outcome,[12],inactive
same,outcome,[13],inactive
same,outcome,[14],inactive
same,outcome,[15],inactive
same,outcome,[16],inactive
same,outcome,[17],inactive
CC(C)(COCC1CO1)COCC1CO1 (configuration not stated),outcome,[19],inactive
same,outcome,[18],inactive
COc1ccccc1N,outcome,[1],inactive
same,outcome,[2],inactive
same,outcome,[3],inactive
same,outcome,[4],inactive
same,outcome,[5],inactive
same,AC50,[6],68.2 µM (active)
same,outcome,[7],inactive
same,outcome,[8],inactive
same,outcome,[9],inactive
same,outcome,[10],inactive
same,outcome,[11],inactive
same,outcome,[12],inactive
same,outcome,[13],inactive
same,outcome,[14],inactive
same,outcome,[15],inactive
same,outcome,[16],inactive
same,outcome,[17],inactive
Cc1ccccc1OP(=O)(Oc1ccccc1C)Oc1ccccc1C,outcome,[18],inactive
same,outcome,[20],inactive
O=C(O)C1(c2ccc3c(c2)OC[C@H](Cc2ccc(-c4ccccc4)cc2)[C@H]3O)CCCC1,outcome,[1],inactive
same,AC50,[2],50 µM (active)
same,outcome,[3],inactive
same,AC50,[4],80.2 µM (active)
same,AC50,[5],81.8 µM (active)
same,AC50,[6],23.3 µM (active)
same,outcome,[7],inactive
same,AC50,[8],50 µM (active)
same,outcome,[9],inactive
same,outcome,[10],inactive
same,outcome,[11],inactive
same,AC50,[12],86.9 µM (active)
same,AC50,[13],75.7 µM (active)
same,outcome,[14],inactive
same,outcome,[15],inactive
same,outcome,[16],inactive
same,AC50,[17],82.4 µM (active)
